Reference: PubChem BioAssay AID2685 (National Center for Advancing Translational Sciences (NCATS), 2010)
Out of some 320,000 compounds screened, about 2,100 (0.66%) were called active. About 53% were inconclusive and are not listed. Calls come from the whole dose curve; as a rule, active = well fitted inhibition curve with a large enough effect in the signal ratio, with a control signal flat (not every such curve was filed as active); inconclusive = small, poorly fitted or top-dose-only effect, or effect the other way, or a change in a side signal; inactive = flat fitted curve, though single readings scatter; the % refers to the signal ratio. Shown is part of a subset that was picked to be rich in actives.

Assay: qHTS Assay for Lipid Storage Modulators in Drosophila S3 Cells;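 for cell number change: cells counted by Cell Tracker Red CMTPX staining in the red channel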; for lipid storage change, negative = inhibition: % is set by controls: 0 for no effect and ±100 for the full control effect
Conditions: BODIPY lipid droplet fluorescence, 18-24 h, cells fed with added oleic acid; cell number change: measured here: cell count max response; series mostly up to 46.1 µM; lipid storage change, negative = inhibition: at the top concentration
Method in brief: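 Drosophila S3 cells got compounds at several concentrations plus oleic acid (400 uM solution). Laser-scanning cytometry with 488 nm excitation read lipid droplets at 500-530 nm and cells at 575-640 nm. Percent activity was relative to 20 uM Triacsin C.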
Potency is the fitted concentration of half-maximal effect.

Row | SMILES | Potency | cell number change [%] | lipid storage change, negative = inhibition | outcome
1 | COc1ccc(Nc2cc(C)c3cc([N+](=O)[O-])ccc3n2)cc1 | – | 3.7 | -8.57% (inactive) | –
2 | CCn1cc([N+](=O)[O-])c(C(=O)N2CCCCCC2)n1 | – | 11.5 | 0.775% (inactive) | –
3 | O=C(CCCn1c(SCc2cccc(F)c2)nc2ccccc2c1=O)NCC1CCCO1 (stereo unspecified) | – | -0.301 | -7.37% (inactive) | –
4 | NC(=O)c1ccc(Oc2ccc(-c3nnco3)cc2)c([N+](=O)[O-])c1 | – | 16.7 | – | inactive
5 | O=C(COc1ccccc1Cl)Nc1ccc(S(=O)(=O)N2CCOCC2)cc1 | – | -11.3 | -23.5% (inactive) | –
6 | CCSc1nnc(NC(=O)CSc2nnc(-c3c[nH]c4ccccc34)n2C)s1 | 2.06 µM (active) | -1.84 | – | –
7 | CCN1CCN(c2cc(C)nc(-c3ccccc3O)n2)CC1 | – | 0.893 | 8.28% (inactive) | –
8 | CCN(CC)CCNC(=S)Nc1ccc(Cl)cc1 | – | 1.74 | 5.37% (inactive) | –
9 | O=C1N/C(=N/O)S/C1=C/c1cccnc1 | – | 16 | -2.62% (inactive) | –
10 | CC(C)(C)n1ncc2c(=O)n(Cc3c(F)cccc3Cl)cnc21 | – | 4.75 | 0.516% (inactive) | –
11 | Cc1cc(C)nc(NS(=O)(=O)c2ccc(NC(=O)CN3C(=O)c4ccccc4C3=O)cc2)n1 | 6.51 µM (active) | -6.03 | – | –
12 | Cc1ccc(C)c(NC(=O)CN(C)C(=O)c2sccc2C)c1 | 4.61 µM (active) | – | – | –
13 | O=[N+]([O-])c1ccc(-c2ccc(/C=N/Nc3nc(N4CCCCC4)nc(N4CCCCC4)n3)o2)cc1 | 5.17 µM (active) | 17 | – | –
14 | CCCOC(=O)CCCC[C@H]1SC[C@@H](NC(=O)OC)[C@H]1NC(=O)OC | – | 5.48 | 3.15% (inactive) | –
15 | O=C(Cc1ccccc1)c1ccc2c(c1)OCCO2 | – | 9.53 | 2.3% (inactive) | –
16 | CCn1c(=NC(=O)c2ccc(S(=O)(=O)N3CCOCC3)cc2)sc2cccc(OC)c21 | 16.4 µM (active) | 4.06 | – | –
17 | O=C(COC(=O)c1ccccn1)NCc1ccccc1Cl | – | – | -5.2% (inactive) | –
18 | COc1ccccc1-n1c(-c2ccc(F)cc2)coc1=O | – | 9.35 | 8.23% (inactive) | –
19 | CC(=O)c1ccc(N(CC(=O)NC2CCCCC2)C(=O)c2csnn2)cc1 | – | -0.427 | -2.57% (inactive) | –
20 | CCn1c(SC)nnc1-c1sc2cc(Cl)ccc2c1Cl | – | -4.88 | – | inactive
21 | CCC(O)(CC)C(=O)NN(C(=O)CCl)c1ccccc1 | 20.6 µM (active) | -5.65 | – | –
22 | Cc1cc(OCCCn2cnc3ccccc3c2=O)ccc1[N+](=O)[O-] | – | 0.141 | 20.5% (inactive) | –
23 | Cc1cccc(NC(=O)C2CCCN2C(=O)NC2CCCCC2)c1 (stereo unspecified) | – | -1.91 | 9.23% [at 9.22 µM] (inactive) | –
24 | CC1(C)CC2CC(C)(CN2C(=O)c2cccs2)C1 (stereo unspecified) | – | -7.87 | -0.663% (inactive) | –
25 | CC(CC(=O)N1CCN(c2cccc(Cl)c2)CC1)S(=O)(=O)c1ccc2c(c1)NC(=O)CO2 (stereo unspecified) | 6.51 µM (active) | – | – | –
26 | CCC(CC)NC(=O)Nc1ccc(C)cc1 | – | -11.1 | 5.28% (inactive) | –

Row | SMILES | Potency | cell number change [%] | lipid storage change, negative = inhibition | outcome
27 | Cc1c(C(=O)NCCSCc2ccccc2)cccc1[N+](=O)[O-] | – | -1.45 | – | inactive
28 | Nc1nc(-c2ccccc2)c(-c2ccccc2)o1 | – | 3.44 | 7.81% (inactive) | –
29 | Cc1ccc(N2C(=O)N3[C@H](c4cccc(C)c4)[C@@H]4C(=O)N(Cc5ccccc5)C(=O)[C@@H]4[C@]3(C)C2=O)cc1 | – | -18.1 | 7.22% (inactive) | –
30 | COc1ccccc1CNS(=O)(=O)c1ccc2c(c1)CC(C)N2C(=O)C1CCC1 (stereo unspecified) | 5.17 µM (active) | -14.7 | – | –
31 | CN(Cc1ccccc1)c1nc2c(c(=O)[nH]c(=O)n2C)n1C | – | -14.1 | 3.79% (inactive) | –
32 | C1CCCCCC(NCCN2CCNCC2)CCCCC1 | – | 2.58 | 2.81% (inactive) | –
33 | Nc1c(Cl)c(Cl)nc(C(=O)OCC(=O)NC2CCCCC2)c1Cl | 9.2 µM (active) | -8.54 | – | –
34 | COc1ccc(NC(=O)c2ccc3c(c2)n(C)c(=O)n3C)cc1 | – | -1.07 | 25.3% (inactive) | –
35 | O=C(Nc1cccc(C(F)(F)F)c1)c1ccc(-n2cncn2)nc1 | – | 5.24 | – | inactive
36 | CC1CC1C(=O)OCC(=O)NCc1ccccc1Cl (stereo unspecified) | 32.6 µM (active) | -18.4 | – | –
37 | CCOC(=O)c1cnc2c(OC)cccc2c1Oc1ccccc1 | – | 0.518 | -5.84% (inactive) | –
38 | O=C(CCCN1C(=O)/C(=C/c2cccs2)SC1=S)NNC(=O)c1ccncc1 | – | 21 | 6.17% (inactive) | –
39 | O=C(NC(=S)NNC(=O)c1ccco1)c1ccc(F)cc1 | 18.4 µM (active) | 4.58 | – | –
40 | O=C(Nc1ccccc1)c1cc(S(=O)(=O)N2CCOCC2)cs1 | – | – | – | inactive
41 | Cc1cccc(C(=O)NCCC(=O)NCc2ccccc2F)c1 | – | 10.5 | -21.2% (inactive) | –
42 | CC1=CC(C)(C)N(C(=O)CSc2nnc(N)s2)c2cc(C)c(C)cc21 | – | 6.05 | 9.13% (inactive) | –
43 | O=C(N/N=C/c1ccc([N+](=O)[O-])s1)c1ccccc1 | – | – | – | inactive
44 | COc1cccc(C(=O)NC(=S)Nc2cccnc2)c1 | – | -2.34 | 1.88% (inactive) | –
45 | O=C(NCCS(=O)(=O)N1CCN(c2ccccc2)CC1)c1ccc(Br)o1 | – | – | 10.4% [at 0.0737 µM] (inactive) | –
46 | COc1ccc(/C=N/Nc2cc(C)nc(N3CCOCC3)n2)c(OC)c1 | – | -6.43 | -17.1% (inactive) | –
47 | COC(=O)CNC(=O)c1cc(OC)cc(OC)c1 | – | 7 | – | inactive
48 | Cc1ccc2c(c1)N(C(=O)CSc1nncn1C)C(C)(C)c1ssc(=S)c1-2 | – | -13.4 | -13.1% (inactive) | –
49 | O=C1CCC(C(=O)NCc2ccccc2)N1 (stereo unspecified) | – | 7.41 | -8.49% (inactive) | –
50 | CCCOc1ccc(N2C(=O)CC(NCCc3ccc(S(N)(=O)=O)cc3)C2=O)cc1 (stereo unspecified) | – | 11.4 | 1.73% (inactive) | –
51 | CC(C)CCNC(=O)CN(Cc1ccc2c(c1)OCO2)C(=O)CCC(=O)Nc1ccccn1 | – | 2.93 | 11.2% (inactive) | –
